# Compound activity from PubChem.
# Compounds with a hit are over-represented: about 14% of the library has one in this group of screens.
# USP28 block = human USP28 deubiquitinase inhibition | hit rate 3% among 47,000 | AID 1645857 | inhibition, % at 25 µM | purified USP28, Ub-rhodamine cleavage fluorescence, 30 min
# USP17 block = blocks human USP17 ubiquitin-rhodamine cleavage; A8MUK1; purified USP17, Ub-rhodamine cleavage fluorescence, 3 h; inhibition, % at 50 µM; hit rate 6.5% among 47,000
# USP10 block = blocks human USP10 ubiquitin-rhodamine cleavage | purified USP10, Ub-rhodamine fluorescence, 60 min | Q14694 | inhibition, % at 20 µM | hit rate 1.1% among 47,000
# USP30 inh = human USP30 deubiquitinase inhibition | AID 1645860 | Q70CQ3 | hit rate 5.3% among 47,000 | inhibition, % at 25 µM | purified USP30, Ub-rhodamine cleavage fluorescence
# USP8 inh = blocks human USP8 ubiquitin-rhodamine cleavage; P40818; purified USP8, Ub-rhodamine cleavage fluorescence, 30 min; inhibition, % at 20 µM; hit rate 4.2% among 47,000
# A number is an active result; n = inactive; x = not tested or not shown. Rule as the data show it: active = inhibition above about 30%; inactive = the rest.
SMILES,USP28 block,USP17 block,USP10 block,USP30 inh,USP8 inh
CC(C)CN1[C@H]2CCN(C(=O)C3CC3)CC[C@@H]2Oc2ccccc2S1(=O)=O,n,n,n,n,n
O=C(NCCc1ccccc1)c1csc(C(=O)N2CCCC2)n1,n,x,n,n,n
Cc1nnc(-c2coc(S(=O)(=O)N3CCN(c4ccccc4C)CC3)c2)o1,n,n,n,n,n
COC(=O)c1cc2c(ccn2-c2ccc(F)cc2)n1CC(=O)NC1CCCCC1,n,n,n,n,34
Cc1ccc(S(=O)(=O)Nc2ccc(NC(=O)CC3OC(=O)c4ccccc43)cc2)cc1[N+](=O)[O-] (centres undefined),n,n,n,n,n
COc1ccc(S(=O)(=O)N2CCN(c3ccnc4cc(Cl)ccc34)CC2)cc1,n,n,n,33,n
CC1=C(C(=O)Nc2cccnc2)C(c2cccc(OCc3ccccc3)c2)n2nnnc2N1 (centres undefined),n,n,n,n,36.7
COc1cc(C(=O)Nc2nc3ccc(S(=O)(=O)N4CCCC4)cc3s2)cc(OC)c1OC,n,40.4,n,n,n
CC1CCN(C(=O)c2cnc(-c3ccccc3)nc2-c2ccncc2)CC1,n,n,n,n,n
COc1cc(C2CC(=O)N(CC(=O)Nc3ccc(F)cc3)c3ccccc3S2)cc(OC)c1OC (centres undefined),n,n,n,n,n
Cc1ccc(S(=O)(=O)c2cn(CC(=O)Nc3ccccc3)c3nc(C)ccc3c2=O)cc1,n,n,n,n,n
O=C(Nc1ccc(Cl)cc1)c1cccc(OCc2ccccc2)c1,n,n,n,n,n
O=C(Nc1ccc(-c2nccs2)cc1)c1ccc(F)cc1Cl,n,n,n,n,n
CC(C)c1ccc(N2CCN(Cc3ccc(F)cc3F)C2=O)cc1,n,n,n,n,n
c1cncc(CN2CCCn3cnc(Cn4cccn4)c3C2)c1,n,n,n,n,n
c1ccc(-c2cc(N3CCC4(CC3)OCCO4)nc(-c3ccncc3)n2)cc1,n,x,n,n,n
Cc1noc(-c2cc3c(ccc4ccccc43)oc2=O)n1,n,42,n,n,n
COc1ccc(NC(=O)CSc2ncnc3c2sc2nc(C)c4c(c23)CC(C)(C)OC4)cc1,n,n,n,n,n
CCOc1ccccc1-c1noc(CCn2c(=O)[nH]c3ccccc3c2=O)n1,n,n,n,35,n
COc1ccc(CN(C(=O)c2cc(-c3ccc(C)cc3)on2)C2CCS(=O)(=O)C2)cc1 (centres undefined),n,n,n,50,n
COc1cc2nc3n(c(=O)c2cc1OC)CCN(C)CC3,n,n,n,n,n
CC(=O)Nc1ccc(NC(=O)c2cc(-c3cc(C)cc(C)c3O)n[nH]2)cc1,46,35,n,62,n
O=C(NCc1cccnc1)C1CCCN(c2nnc3ccc(Cl)cn23)C1 (centres undefined),n,n,n,n,n
COc1ccc(-n2nnnc2CNC(=O)C2CC(=O)N(c3ccc(C)c(C)c3)C2)cc1 (centres undefined),n,n,n,n,n
Nc1nn(-c2ccccc2)cc1-c1cccs1,n,n,n,n,36
SMILES,USP28 block,USP17 block,USP10 block,USP30 inh,USP8 inh
O=C(NCc1ccc2c(c1)OCO2)c1c(O)c2cccnc2n(-c2ccccc2)c1=O,n,n,n,n,81.3
Cc1cccc(-n2c(=O)[nH]c3c(C(N)=O)nc(-c4ccccn4)nc32)c1,n,n,n,n,n
O=c1c2c(-c3ccc(Cl)cc3)csc2ncn1Cc1ccco1,n,n,n,n,n
O=C(NCc1ccc(-c2nc3cnccc3o2)cc1)c1ccccc1Cl,n,38,n,n,n
CC(C)NC(=O)N1CCC(c2cc3c(ncn3C)c(N3CCOCC3)n2)CC1,n,x,n,n,n
O=c1[nH]c(C2CCN(S(=O)(=O)c3ccc(S(=O)(=O)NC4CC4)cc3)CC2)nc2c1nnn2Cc1c(Cl)cccc1Cl,n,n,31,n,32
COc1ccc(S(=O)(=O)Nc2cccc(-c3cn4cccnc4n3)c2)cc1OC,n,n,n,n,n
O=C1C/C(=C\c2ccc3c(c2)OCO3)Cc2ccccc21,30,n,n,n,n
COCCn1ccc2nc(C)c(C(=O)NCc3ccccc3)cc2c1=O,n,n,n,n,n
Cc1ccc(NC(=O)c2ccc(-c3cncnc3)nc2)c(C)c1,n,n,n,n,n
c1ccc(COc2ncnc3scc(-c4ccccc4)c23)cc1,34,n,n,n,n
COC(=O)c1cc(NC(=O)Nc2ccc(OC(F)(F)F)cc2)ccc1N1CCOCC1,32,n,n,n,n
CC(C)c1cccc(NC(=O)c2nc(N3CCSCC3)c3cnn(C)c3n2)c1,n,n,n,n,n
O=C(Cc1nnc(NC(=O)Nc2ccc3c(c2)OCO3)s1)NCc1ccccc1,n,n,33.6,n,48.1
